From PubChem
HSF-1 act = increases HSF-1 driven luciferase reporter signal; 300,000 tested, 1.7% active; activation, % at 9 µM; NIH3T3-HGL HSF-1 luciferase reporter, MG132, 8 h; 100% = twice DMSO control signal;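 active means mean replicate activation of at least 50% with a set share of replicates each reaching 50%; inconclusive means only one of those two conditions met; inactive means mean below 50% and too few replicates reaching it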;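 further: 0% = median of the neutral control wells and 100% = twice that signal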
Wnt act = Wnt/beta-catenin pathway activation; activation, % at 9.35 µM; 300,000 tested, 1.2% active; AID 743398; Wnt/beta-catenin reporter cell assay, activator, plate reader; in the data active means activation above about 30%, passing the limit was not always enough; inconclusive means no clear call, values can overlap the other calls;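 further: 0% = neutral control wells and 100% = positive control wells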
HSF1 inhib = HSF1 inhibition; NIH3T3-HGL HSE-luciferase, MG132-induced, luminescence 8 h; hits give low values; activity change, negative = inhibition, % at 7.5 µM (by protocol); 300,000 tested, 0.77% active; AID 2098;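 active means more than half of replicate wells show activity change below -50%, luminescence cut by over half; inconclusive means some wells, but at most half, below -50%; inactive means no replicate well below -50%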;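 further: luciferase reports HSF-1 transcriptional activity via heat shock element; 0% = median of DMSO wells and -100% = zero luminescence signal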
MITF TRPM1 HTS = activators of MITF-driven TRPM1 promoter activity in SK-MEL-5 cells. AID 588334. 300,000 tested, 0.75% active. activation, % at 12.5 µM. SK-MEL-5 TRPM1-promoter luciferase, 24 h; % of positive control, neutral wells = 0;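 active means mean activation of at least 80% with every replicate also reaching 80%; inconclusive means mean reaches 80% but some replicate falls short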;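 further: 0% = neutral control wells and 100% = parthenolide positive control wells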
esBAF inh = inhibitors of esBAF chromatin remodeling in mouse ES cells | 350,000 tested, 2% active | Bmi1-luciferase knock-in reporter, 24 h; 100% = twice the neutral-well signal | AID 602393 | reporter increase, % at 12.5 µM; in the data active means activation above about 40%; inconclusive means no clear call, values can overlap the other calls;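 further: 0% = median of the plate's neutral control wells and 100% = double that signal; a rise in the Bmi1 reporter signal indicates esBAF inhibition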
An asterisk follows results filed as active; u = inconclusive; x = not tested or not shown. Most compounds without a hit are left out; they make up all but 3.8% or so of the library.

SMILES	HSF-1 act	Wnt act	HSF1 inhib	MITF TRPM1 HTS	esBAF inh
CCC(c1nnc(SCc2nc3ccccc3s2)n1Cc1ccccc1)N(C)C (stereo not given)	17	x	8	12	70*
COc1ccc(-c2ccc3sc4ccccc4c(=O)c3c2)cn1	46	39*	22	50	12
C[C@H]1CN([C@@H](C)CO)C(=O)c2cc(C#CC3CC3)cnc2O[C@H]1CN(C)C(=O)Nc1ccc(F)cc1	x	x	x	x	-33
c1ccc2[nH]c(N3CCOCC3)nc2c1	1	x	-4	2	0
CO[C@H]1CN(C)C(=O)c2ccc(NS(C)(=O)=O)cc2OC[C@@H](C)N(C(=O)C2CCC2)C[C@H]1C	x	x	x	x	-3
COc1ccc(C(=O)/C=C/c2ccccc2)c(O)c1	33	0	18	x	27
COc1cc(NC(=O)c2cc3ccccc3cc2OC)ccc1NC(=O)c1cccs1	-58	5	-58*	-16	3
CCOc1ccc(N2CC(C(=O)N3CCCCC3)CC2=O)cc1 (stereo not given)	7	0	4	-7	-1
O=C(NCC1COc2ccccc2O1)c1ccc(Cl)cc1 (stereo not given)	62*	30	31	x	8
Fc1ccc(-c2nn3c(C4COc5ccccc5O4)nnc3s2)cc1 (stereo not given)	7	x	4	x	42*
COc1cccc(C(=O)Nc2ccc(NC(=O)C3CC=CCC3C(=O)O)cc2)c1 (stereo not given)	-64	6	-52*	-5	-1
CC(=O)c1ccc(Nc2nc(N3CCOCC3)nc(N3CCOCC3)n2)cc1	7	-2	-1	28	44*
CCCn1c(O)c(N=NC(=O)c2ccco2)c2ccccc21	-65	-1	-55*	-2	x
C[C@H](CO)N1C[C@H](C)[C@H](CN(C)Cc2ccccc2)Oc2ncc(/C=C/c3ccccc3)cc2C1=O	x	x	x	x	4
COc1ccccc1N1CCN(C(=O)Nc2cccc(Cl)c2)CC1	4	-2	12	27	13
Cc1cccn2cc(COc3ccc(-c4ccccc4)cc3)nc12	69*	19	36	56	x
CC(S(=O)(=O)c1ccccc1)S(=O)(=O)c1ccccc1	x	1	x	x	4
CC(C)(C)OC(=O)N1CCN(C(=O)c2[nH]cnc2C(=O)NCC(=O)OCc2ccccc2)CC1	-90	-4	-88*	-14	-2
Clc1ccc(-c2cc(COc3ccccc3)on2)cc1	u	9	47	70	51*
Nc1sc(-c2ccccc2)cc1-c1n[nH]c(=S)n1C1CCCCC1	84*	-13	72	x	x
O=C(NC1=NCCS1)C1CC(=O)N(c2ccc(F)cc2)C1 (stereo not given)	87*	-4	40	-4	-4
COc1cc(Cl)ccc1OCc1cc(C(=O)N2C[C@H]3CC[C@H]2C3)no1	47	-1	16	55	63*
COc1ccc(Cc2nc(-c3cccnc3)no2)cc1OC	0	1	-2	x	x
CC1CCCCC1NC(=O)/C=C/c1nc2ccccc2s1 (stereo not given)	36	25	19	67	x
O=C(C=Cc1ccccc1O)c1ccccc1O	x	16	x	-20	63*
SMILES	HSF-1 act	Wnt act	HSF1 inhib	MITF TRPM1 HTS	esBAF inh
N#CCC(=O)Nc1ccc(C(=O)Nc2ccc3c(c2)OCO3)cc1	x	16	x	15	18
CCOc1cc(C2NC(=O)NC(C)=C2C(C)=O)cc(Cl)c1OCC(=O)O (stereo not given)	8	x	-11	2	-3
O=C(/C=C/c1cccs1)Nc1ccncc1	16	7	7	42	x
COc1ccc(N(C(=O)CCl)C(C(=O)NCCc2ccccc2)c2cccs2)cc1 (stereo not given)	-94	2	-93*	-87	-3
Nc1nc(N2CCN(C(=O)c3ccco3)CC2)nc2ccc(Br)cc12	-28	x	-6	105*	x
CC(C)NC(=O)N1CC[C@@H]2[C@H]1c1cc(Br)ccc1N(C)[C@H]2CO	x	x	x	x	-2
O=C(Nc1ccccc1F)N[C@H]1CC[C@@H](CCNS(=O)(=O)c2ccccc2)O[C@@H]1CO	x	x	x	x	0
Cc1ccc(C(c2sc3ncnn3c2O)N2CC(C)CC(C)C2)cc1 (stereo not given)	-67	1	-58*	x	-2
CCCC#Cc1ccc2c(c1)O[C@@H](CN(C)C(=O)CN(C)C)[C@H](C)CN([C@H](C)CO)S2(=O)=O	x	x	x	x	-3
CCC(=O)N1CCN(c2ccc(NC(=O)c3cc4ccccc4o3)cc2Cl)CC1	-4	-1	-2	-52	-2
O=C(c1cc(COc2ccc(F)c(F)c2)on1)N1CCSCC1	31	12	16	55	51*
Cc1ccc(C(=O)NCC(=O)OCC(=O)c2cc(C)n(Cc3ccco3)c2C)cc1	2	0	2	5	x
COc1ccc(NC(=O)N[C@@H]2CC[C@@H](CCNC(=O)CCN3CCCCC3)O[C@@H]2CO)cc1	x	x	x	x	7
COc1cccc(-c2cc3nc(NCc4cccnc4)n(C)c(=O)c3s2)c1	x	0	x	x	46*
Clc1ccc(CONc2ncnc3nonc23)c(Cl)c1	17	11	26	50	53*
Cc1ccc(C)c(NC(=O)C2CC(O)CN2C(=O)Oc2ccccc2)c1 (stereo not given)	67*	-2	45	-12	x
CCN(CCCNC(=O)CCCN1C(=O)COc2ccc(C)cc21)c1cccc(C)c1	101*	x	68	6	-3
CC(=O)c1sc(Nc2ccccc2)nc1C	x	1	x	x	36
C[C@@H]1CN([C@H](C)CO)C(=O)c2cc(NC(=O)C3CC3)ccc2O[C@@H]1CN(C)Cc1ccc(-c2ccccc2)cc1	x	x	x	x	-2
COc1ccc(C(=O)NN=C2CCCC2)cc1	-2	0	0	x	45*
CC(C)C#Cc1ccc2c(c1)O[C@H](CN(C)C(=O)c1cccc(F)c1)[C@H](C)CN([C@H](C)CO)S2(=O)=O	x	x	x	x	-6
OC1OC[C@@H](O)[C@H](O)[C@H]1O (stereo not given in full)	-77	x	-72*	x	x
CCCCCN1CC(=O)N2[C@@H](Cc3c([nH]c4ccccc34)C2(C)C)C1=O	7	-3	-3	-3	1
O=C(Nc1ccc2c(c1)OCO2)Nc1ccc2c(c1)OCO2	18	30	16	75	x
COc1ccc(OC)c2sc(N3CCN(C(=O)c4ccc([N+](=O)[O-])s4)CC3)nc12	33	3	10	-29	-7
SMILES	HSF-1 act	Wnt act	HSF1 inhib	MITF TRPM1 HTS	esBAF inh
C/C=C/c1ccc2c(c1)O[C@H](CN(C)C(=O)c1ccccc1F)[C@@H](C)CN([C@H](C)CO)S2(=O)=O	x	x	x	x	-6
C/C=C/c1ccc2c(c1)O[C@@H](CN(C)CC1CCCC1)[C@H](C)CN([C@H](C)CO)S2(=O)=O	x	x	x	x	-2
O=C1/C(=C/c2ccccn2)COc2ccccc21	24	0	0	2	x
O=C(Nc1ccccc1)c1sc(Cl)nc1-c1ccccc1	13	-2	10	-10	-4
Cc1c(N=C2SCC(=O)N2/N=C\c2ccc(Br)cc2)c(=O)n(-c2ccccc2)n1C	67*	x	21	2	-3
C[C@@H]1CN([C@@H](C)CO)C(=O)c2cc(NC(=O)Nc3ccccc3)ccc2O[C@@H](C)CCCCO[C@@H]1CN(C)S(=O)(=O)c1ccc(Cl)cc1	x	x	x	x	0
NC(=O)c1cn(-c2ccccc2)nc1-c1cc2ccccc2oc1=O	13	-4	1	4	1
